Results on 84 compounds are retold here after PubChem BioAssay AID449768 (Vanderbilt High Throughput Screening Facility, 2010).

About 1,400 (1.3%) of roughly 110,000 compounds were called active. The sample as a whole holds a higher share of actives than the screen did. A number with no mark means an inactive call.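 The calls were made as follows: active = Z score or B-score, a plate-position-corrected score, falls beyond the plate's 99.7% confidence bounds, in either direction; inactive = both scores lie inside the 99.7% bounds.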

Sequence of Sodium-dependent dopamine transporter (Homo sapiens) (Q01959 whole entry, looked up): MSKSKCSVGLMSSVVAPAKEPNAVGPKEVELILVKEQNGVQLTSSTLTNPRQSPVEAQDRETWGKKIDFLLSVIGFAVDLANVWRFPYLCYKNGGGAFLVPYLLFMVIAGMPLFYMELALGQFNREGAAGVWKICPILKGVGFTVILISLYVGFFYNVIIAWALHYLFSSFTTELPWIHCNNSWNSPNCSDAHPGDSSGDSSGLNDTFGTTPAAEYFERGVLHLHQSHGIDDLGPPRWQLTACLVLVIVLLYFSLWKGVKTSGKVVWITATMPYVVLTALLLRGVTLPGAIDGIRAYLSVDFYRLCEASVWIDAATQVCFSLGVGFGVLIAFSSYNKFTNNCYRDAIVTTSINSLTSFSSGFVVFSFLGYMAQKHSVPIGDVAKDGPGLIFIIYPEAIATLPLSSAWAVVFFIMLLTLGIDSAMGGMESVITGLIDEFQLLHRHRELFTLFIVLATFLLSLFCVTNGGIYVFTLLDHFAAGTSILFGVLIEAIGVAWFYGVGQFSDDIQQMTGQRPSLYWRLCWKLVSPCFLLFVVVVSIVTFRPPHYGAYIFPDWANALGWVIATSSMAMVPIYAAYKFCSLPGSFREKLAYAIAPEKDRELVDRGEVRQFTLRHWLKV

This test concerns the target Sodium-dependent dopamine transporter (Homo sapiens) (UniProt Q01959). Put plainly: changed hDAT dopamine uptake under cocaine IC80, either direction, primary screen, cocaine antagonist project, cell-based, LLC-PK1 hDAT, [14C]-dopamine uptake, MLSMR (AID 449768).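 Also: scored against the spread of the other compound wells on the same plate.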 The settings on record: LLC-PK1 hDAT cells, [14C]-dopamine uptake with cocaine IC80; at 10 µM; actives deviate in either direction.
As for `O=C(Cn1nnc(-c2ccccc2)n1)NCc1ccc2c(c1)OCO2`, the B-score is 0.156.
Turning to `COC(=O)C1=C(C)Nc2ncnn2C1c1cccnc1` (centres undefined), the B-score was 0.0386.
As for `COc1ccc(NC(=O)c2ccc(OC)cc2)cc1`, the B-score was -1.02.
For `Cc1nnc(NC(=O)Nc2ccc(Cl)c(Cl)c2)s1`, the B-score was -0.308.
For `Nc1nnc(SCCN2C(=O)c3ccccc3S2(=O)=O)s1` the value was 2.06 (active).
For `C#CCNC(=O)C1=C[C@@H](c2ccccc2)[C@H](CCCO)[C@@H](OCC)O1`, the B-score is -0.204.
Consider `COCOc1cc(O)c(C(=O)/C=C/c2ccc(OCOC)c(OCOC)c2)c(OCOC)c1`, for which the B-score was -0.154.
On to `COc1cccc(N2C(=O)C3CCCN3C2c2ccc(F)cc2)c1` (centres undefined), for which the B-score is -0.103.
For the compound `O=S(=O)(c1cccc(-c2nnc(SC(F)F)n2-c2ccccc2)c1)N1CCCCC1`, the B-score is -7.23 (active).
The same measure for `CC(=O)Nc1cc(C(=O)O)ccc1S(=O)(=O)c1ccc(Cl)cc1`: -0.803; for `COc1ccc(SCCN2CCN(CC(C)C)CCC2=O)cc1`: -0.972; for `O=C(CCNS(=O)(=O)c1ccccc1C(F)(F)F)NCc1ccc2c(c1)OCO2`: -3.26 (active).
Turning to `CCOC(=O)c1ccc(NC(=O)c2c(N)n(C)c(=O)[nH]c2=O)cc1`, the B-score is -0.175.
On to `Cc1ccc2nc(NC(=O)C3CCN(S(=O)(=O)c4ccc5c(c4)oc(=O)n5C)CC3)sc2c1`, for which the B-score was -0.00508.
`Cc1cc(C)cc(OCC(=O)Nc2nc3ccc([N+](=O)[O-])cc3s2)c1`: the B-score was 0.303.
With `Cc1ccc(OCC(=O)Nc2ccc(-c3nnc(-c4ccco4)o3)cc2)cc1`, the B-score was -0.0188.
The same measure for `C#CCOCCOCCOCCNc1nc(N2CCN(C(=O)[C@H](CCC(=O)O)n3cc(C(N)CO)nn3)CC2)nc(N2CCN(C(=O)[C@H](Cc3ccc(O)cc3)n3cc(C(N)[C@H](C)CC)nn3)CC2)n1` (some centres undefined): -0.199.
The same measure for `CC(=O)Nc1nonc1-c1nc2ccccc2n1Cc1ccccn1`: 3.49 (active).
In the case of `O=C(Nc1ccon1)c1cccc(Cl)c1`, the B-score was 0.0619.
Turning to `C=C1CCN([C@H](C(=O)NCc2cc(OC)c(OC)c(OC)c2)C(C)C)S(=O)(=O)c2ccccc21`, the B-score is 1.09.
In the case of `O=C(NCc1ccccc1)c1onc(CSc2ccncc2)c1C(=O)NCc1ccccc1`, the B-score was -1.52.
Take `Cc1cccc(Nc2nc(NCCO)nc(N3CCCC3)n2)c1`: the B-score was 1.01.
`CCOC(=O)c1sc(=S)n2c1[nH]c(=O)c1ccc(C(=O)OC)cc12`: the B-score was 0.185.
Consider `C=C1CCN([C@@H](Cc2ccccc2)C(=O)N2CCOCC2)S(=O)(=O)c2ccccc21`, for which the B-score is -0.0232.
With `CCC1(CC)C(=O)C2=C3C1[C@H](C(=O)OC)C=C(C(=O)OC)C[C@H]3[C@H]1C(=O)N(Cc3ccccc3)C(=O)[C@H]1[C@H]2C` (some centres undefined), the B-score is 0.0892.
For `COC(=O)C(C)n1cnc2c(nnn2-c2cccc(Cl)c2)c1=O` (centres undefined) the value was -0.668; for `COc1cc2[nH]c(=O)n(CCC(=O)NC3CCN(Cc4ccccc4)CC3)c(=O)c2cc1OC`, 3.31 (active).
On to `Cc1ccc(NC(=S)NCCN2CCOCC2)cc1`, for which the B-score was -0.206.
With `O=S(=O)(c1cccc(S(=O)(=O)N2CCC(n3nnc4ccccc43)CC2)c1)N1CCCCC1`, the B-score is 0.575.
Turning to `Cc1ccc(/C=N/NC(=O)c2sccc2OCc2ccc(F)cc2)cc1`, the B-score is -0.168.
For `C=CCNC(=O)c1ccc2c3n(nc2c1)-c1ccc(C)cc1CO3`, the B-score was -0.154.
On to `N/C(=N\OC(=O)Nc1ccc(Cl)c(Cl)c1)c1ncc(C(F)(F)F)cc1Cl`, for which the B-score was 0.438.
Regarding `CCCCN1C(N)=NC[C@@H]1CC1CCCCC1`, the B-score is -1.39.
`CCOC(=O)c1ccc(N2C(=O)CC(N(C)Cc3ccccc3)C2=O)cc1` (centres undefined): the B-score was -0.402.
For `Cc1ccc(S(=O)(=O)Oc2ccc(/C=N/NC(=O)c3c(Cl)cnn3C)cc2)cc1`, the B-score was -7.83 (active).
`C[C@@H]1CC[C@]2(O[C@@H](CCO)C[C@H](O)[C@H]2O)O1`: the B-score is -0.347.
With `COc1ccc(-c2[nH]nc(-c3ccccc3)c2-c2nc3ccccc3[nH]2)cc1`, the B-score is -7.37 (active).
Regarding `Cc1ccc(Cn2nnc3c(=O)n(CC(=O)N4CCCCC4)cnc32)cc1`, the B-score is 0.247.
Regarding `CCO[C@H]1OC(C(=O)N2CCN(Cc3ccccc3)CC2)=C[C@@H](c2cn(C(C)=O)c3ccccc23)[C@@H]1CCCO`, the B-score is -0.181.
With `COC(=O)CCCC1=CC2=CC(=O)C(C)(OC(=O)c3cccs3)C(=O)C2=CN1CC1CC1` (centres undefined), the B-score was -0.726.
Regarding `Cc1cc(C)n(-c2ccc(Cl)c(C(=O)O)n2)n1`, the B-score was -1.42.
Consider `CCO[C@@H]1OC(C(=O)NC2CC2)=C[C@H](C)[C@H]1CCCO`, for which the B-score is 0.173.
As for `COC(=O)CCCCCN1C(=O)NC(c2ccc(-c3ccccc3)cc2)C(C(=O)OCc2ccccc2)=C1C` (centres undefined), the B-score was -5.33 (active).
The same measure for `O=C(c1ccccc1)c1cc(-c2ccccn2)c(N2CCOCC2)s1`: 1.13.
As for `CCOC(=O)C1=C(C)NC(C)=C(C(=O)OCC)C1c1ccccn1`, the B-score was -1.62.
On to `CCOC(=O)CNC(=O)CSc1nnc(-c2cccc(OC)c2)n1CC`, for which the B-score is 0.102.
On to `C[C@]1(C(=O)NCCc2c[nH]c3ccccc23)C=C[C@@H](Cc2ccccc2)N1C(=O)c1ccccc1`, for which the B-score was 2.48 (active).
Consider `COC(=O)C1(S(=O)(=O)C2(C(=O)OC)CCCC2)CCCC1`, for which the B-score is -2.03 (active).
For `COC(C[C@@H](O)C[C@@H](O)[C@H](C)OCc1ccccc1)OC` the value was -0.417; for `COC(=O)C1=C[C@@H](C(=O)OC)[C@@H]2C3=C(C(=O)[C@]2(C)NC(=O)c2ccccc2)[C@H](C)n2c(=O)n(C)c(=O)n2[C@@H]3C1`, -0.415; for `CCCOc1ccccc1C1CC(=O)Nc2cc3c(cc21)OCO3` (centres undefined), -1.06.
On to `CCCc1nnc(NC(=O)CN2C(=O)c3ccccc3S2(=O)=O)s1`, for which the B-score was -0.746.
For `C#CCCOC(=O)N1C2=NC(C(=O)OC)=C(C(=O)OC)[C@@H]3N(C)c4ccc(OC)cc4[C@]23C[C@H]1C(=O)OC`, the B-score is -0.658.
Regarding `CCN1C(=O)N[C@@H](CCc2ccccc2)C(C(=O)OC)=C1C`, the B-score is 0.0945.
For the compound `O=C(Nc1cccc(-c2nc3ncccc3o2)c1)c1ccco1`, the B-score is 0.346.
Regarding `C/C=C(/C)C(=O)O[C@@H]1c2cc3c(c4c2[C@@]2(CO4)C(=O)C(OC)=C(OC)C=C2C[C@@H](C)[C@H]1C)OCO3`, the B-score is -0.0544.
For `CCCNC(=O)Nc1ccccc1C(=O)Nc1ccc(OC)cc1` the value was 1.39; for `CC(=O)Oc1ccc(C(=O)Nc2nccs2)cc1`, -1.53; for `Cc1cc(C)cc(N(C(C)C(=O)Nc2c(C)n(C)n(-c3ccccc3)c2=O)S(C)(=O)=O)c1` (centres undefined), -0.551.
For `Cc1ccc(Cc2c(C)nc3nc(SCC(=O)NCCN4CCOCC4)nn3c2C)cc1`, the B-score was 2.86 (active).
On to `CNC(=O)CN1C(=O)c2ccccc2S1(=O)=O`, for which the B-score was -0.143.
The same measure for `Cn1ccnc1-c1nnn(-c2ccc(F)cc2)n1`: -0.732.
As to `O=c1[nH]snc1-c1c(Cl)cccc1Cl`, the B-score is 1.69.
On to `Cc1ccc(N2CCN(S(=O)(=O)c3ccc(F)cc3)CC2)c(C)c1`, for which the B-score was 0.000185.
On to `CC(C)CC(CO)N1CCN(C(=O)c2ccc(Cl)cc2Cl)CCC1=O` (centres undefined), for which the B-score is -0.933.
Turning to `O=C(Nc1ccc2oc(-c3ccc4ccccc4c3)nc2c1)c1cccs1`, the B-score was -1.07.
With `CC(C)(C)n1nc(Cc2cccc3ccccc23)c(C#N)c1N`, the B-score was -0.00603.
On to `COc1ccc2nc(NC(=O)c3ccc(Br)s3)sc2c1`, for which the B-score was -2.65 (active).
Regarding `CC(=O)Oc1ccccc1C(=O)Nc1ncc([N+](=O)[O-])s1`, the B-score was -5.94 (active).
For the compound `C=CC(COCc1ccccc1)N(Cc1ccccc1)S(=O)(=O)c1ccccc1Br` (centres undefined), the B-score was -0.104.
As for `COc1cc(C2C(C(=O)c3ccc(C)o3)=C(O)C(=O)N2CCc2ccccc2)ccc1O` (centres undefined), the B-score was -5.4 (active).
Turning to `C[C@@H]1NC(=O)c2cc([N+](=O)[O-])cc(F)c2NCCC[C@@H](C(N)=O)NC(=O)[C@H](CC(N)=O)NC1=O`, the B-score is -0.649.
`O=C(O)CCSc1nnc(-c2ccccc2)n1-c1ccccc1`: the B-score is -0.0697.
For `COc1ccc(C2/C=C\CN(S(=O)(=O)c3cccs3)CC(=O)N2Cc2ccc(F)cc2)cc1` (centres undefined), the B-score was 0.769.
Take `Cc1c(C(=O)N2CCOCC2)[nH]c2ccc(OCc3ccccc3)cc12`: the B-score is 2.65 (active).
For the compound `O=C(Cc1cccc2ccccc12)Nc1ccc2oc(-c3ccccc3)nc2c1`, the B-score was -7.38 (active).
In the case of `Cc1nnc(NC(=O)CCCOc2ccccc2)s1`, the B-score was -9.48 (active).
In the case of `CC(Sc1nc2c([nH]c3ccccc32)c(=O)n1C)c1ccccc1` (centres undefined), the B-score is 0.73.
As for `C=CCC1(C(=O)N(C)Cc2ccccc2)CCN(C(=O)OC(C)(C)C)CC1`, the B-score is 1.32.
As to `COC(=O)c1c(C)cc(O)c(C)c1O`, the B-score was -0.00953.
Take `COc1ccccc1C1=CC(=O)CCC1`: the B-score was -0.483.
Regarding `COc1ccc(C#Cc2c(-c3ccc(OC)cc3)oc3ccc(-c4ccc5c(c4)OCO5)cc23)cc1`, the B-score is 0.0246.
Turning to `CC1(OC(=O)CCc2ccccc2)C(=O)C=C2C=C(c3ccc(C#N)cc3)N(CCc3ccccn3)C=C2C1=O` (centres undefined), the B-score was -1.62.
For `CNC(=O)c1ccc2nc(NC(C)=O)sc2c1` the value was -0.144.
